This is a sample that favours compounds with a hit; in the whole collection about 7.4% have one here.
SNCA expr inhib – Primary qHTS assay for inhibitors of alpha-synuclein gene (SNCA) expression; hit rate 0.17% among 140,000; Potency, µM (highest dose often 57.2 µM), for the others: at the top dose activity change, negative = inhibition, hits mostly inhibitors; AID 1671194, 2021; HEK-293 SNCA-luciferase knock-in, luminescence, 24 h;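 also: plate controls were DMSO cells for no effect and cell-free wells for full effect; nearly all actives have a fitted effect of over 45% in size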
Luciferase inh – Firefly luciferase inhibition profiling of diverse chemical library using quantitative high-throughput screening; Luciferin 4-monooxygenase (Photinus pyralis), P08659; purified P. pyralis luciferase, luminescence, biochemical; Potency, µM (titrated, usually from 115 µM), actives largely listed as inhibitors; hit rate 2.5% among 76,000; AID 1347043, 2019; also: nearly all actives have a fitted effect of over 65% in size
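Biochemical qHTS: compound (6-point titration) added to 10uM D-luciferin plus 10uM ATP in Tris acetate pH 7.5 buffer with Mg, Tween-20 and BSA, then purified enzyme at 10nM; light output imaged.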
3T3 cytotox – Cytotoxic Profiling in NIH 3T3 Cell Line of Diverse Libraries Using Quantitative High-Throughput Screening | NIH 3T3 viability, CellTiter-Glo ATP luminescence, 48-72 h | Potency, µM (highest dose often 96.7 µM), without a hit: at the top dose activity change, negative = cytotoxicity, hits mostly inhibitors | hit rate 4.3% among 94,000 | AID 1345082, 2018; also: nearly all actives have a fitted effect of over 55% in size
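Mouse fibroblast NIH 3T3 cells, 400 per well, received compound via pintool and were incubated for 48 or 72 hr prior to CellTiter-Glo ATP luminescence measurement.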
SNCA viab count – GF-AFC viability counterscreen for inhibitors of alpha-synuclein gene (SNCA) expression; hit rate 0.12% among 150,000; Potency, µM (titrated, usually from 57.1 µM), without a hit: at the highest dose activity change, negative = cytotoxicity, hits mostly cytotoxic; HEK-293-SNCA-luc viability, GF-AFC fluorescence, 24 h; AID 1671193, 2021;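 also: 0% = DMSO-treated cells and -100% = medium-only wells without cells; nearly all actives have a fitted effect of over 30% in size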
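HEK-293-SNCA-luc cells (1500/well) plated 24 h, then exposed 24 h to a dilution series; GF-AFC added 30 min at 37C, fluorescence 405/540 nm; normalised to medium-only and DMSO wells, Hill fit.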
NPR1 antag – Natriuretic polypeptide receptor (hNpr1) antagonism - Primary qHTS; AID 1347048, 2019; HEK293 hNpr1 GloSensor cGMP, ANP-stimulated luminescence; hit rate 1.6% among 76,000; Potency, µM (series often up to 46.3 µM), inactives show at the top dose activity change, negative = inhibition, hits mostly inhibitors; Atrial natriuretic peptide receptor 1 (Homo sapiens), P16066; calls by dose curve; also: nearly all actives have a fitted effect of over 60% in size
Target sequence (P16066 whole entry, looked up): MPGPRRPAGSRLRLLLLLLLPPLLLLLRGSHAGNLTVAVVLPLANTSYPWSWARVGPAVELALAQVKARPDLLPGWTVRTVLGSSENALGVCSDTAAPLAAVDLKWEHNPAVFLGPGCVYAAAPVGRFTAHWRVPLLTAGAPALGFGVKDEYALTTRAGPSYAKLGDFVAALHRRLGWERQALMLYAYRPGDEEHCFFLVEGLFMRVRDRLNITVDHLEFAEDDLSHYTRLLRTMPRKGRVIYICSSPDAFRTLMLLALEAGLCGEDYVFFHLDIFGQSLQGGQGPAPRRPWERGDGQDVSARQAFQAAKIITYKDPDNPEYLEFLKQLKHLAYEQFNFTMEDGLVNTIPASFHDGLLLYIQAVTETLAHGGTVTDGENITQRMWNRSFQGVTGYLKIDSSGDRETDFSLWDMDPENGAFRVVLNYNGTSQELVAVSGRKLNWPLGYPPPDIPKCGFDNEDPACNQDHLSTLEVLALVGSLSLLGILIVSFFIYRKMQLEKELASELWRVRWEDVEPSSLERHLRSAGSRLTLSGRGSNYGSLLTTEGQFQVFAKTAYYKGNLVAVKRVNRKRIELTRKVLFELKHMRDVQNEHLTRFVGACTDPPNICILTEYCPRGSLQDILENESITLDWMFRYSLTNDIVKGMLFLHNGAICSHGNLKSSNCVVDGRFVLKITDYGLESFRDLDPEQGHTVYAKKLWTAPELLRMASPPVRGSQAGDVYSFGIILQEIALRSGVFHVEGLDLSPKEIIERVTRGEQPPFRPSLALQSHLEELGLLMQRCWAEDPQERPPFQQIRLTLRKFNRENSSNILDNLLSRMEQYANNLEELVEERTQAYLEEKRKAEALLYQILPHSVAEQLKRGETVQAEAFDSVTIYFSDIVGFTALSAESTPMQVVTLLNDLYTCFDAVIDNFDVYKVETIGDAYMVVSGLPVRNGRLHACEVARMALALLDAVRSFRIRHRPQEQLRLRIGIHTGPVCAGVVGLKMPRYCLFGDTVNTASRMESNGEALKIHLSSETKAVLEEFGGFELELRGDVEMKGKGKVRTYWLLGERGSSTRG
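Compound pre-incubated 30 min at room temperature on GloSensor-loaded HEK293 cells stably carrying hNpr1 and the pGS-40F cGMP biosensor. Stimulation uses hNppA at 0.1 nM final; luminescence is taken at baseline and 20 min post-agonist.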
HEK cytotox – Cytotoxic Profiling in HEK 293 Cell Line of Diverse Libraries Using Quantitative High-Throughput Screening; HEK 293 viability, ATP luminescence (CellTiter-Glo), 48-72 h; Potency, µM (doses to about 115 µM), for the others: at the highest dose activity change, negative = cytotoxicity, usual class: inhibitors; hit rate 6.6% among 94,000; AID 1345083, 2018; also: nearly all actives have a fitted effect of over 60% in size
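HEK 293 seeded at 250 cells/well receive compound via pintool. After 48 or 72 hr at 37 degree Celsius, 5% CO2 and 95% humidity, CellTiter-Glo is dispensed and luminescence read following 10 min at room temperature.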
Active calls of the source: *; i = inactive; ? = inconclusive; . = not tested or not shown; ! = repeats disagree; [ ] = remark or other dose. Unless noted, calls follow the shape of the dose curve; as a rule, active = well fitted curve in the direction sought with a large enough effect; inconclusive = small, poorly fitted or top-dose-only effect, or another doubt; inactive = no such curve, though single readings can be large; an effect the other way counts as inactive or inconclusive. Unless noted, % is scaled to controls: 0 for no effect and ±100 for the full control effect; potency is read from the fitted curve at half-maximal effect.

SMILES | SNCA expr inhib | Luciferase inh | 3T3 cytotox | SNCA viab count | NPR1 antag | HEK cytotox
Cc1noc(-c2nc(-c3ccccc3C)no2)n1 | 32% | ? | i | -7% | 3% | -5%
O=[S+]1([O-])NC2(CCN(Cc3c(F)cccc3Cl)C2)COc2ncccc21 (stereo not given) | 17% | . | -16% | 8% | . | -11%
CSCC(=O)N1CCCC(CCc2cccc(F)c2)C1 (stereo not given) | 5% | ? | ? | -7% | -19% | 20µM*
O=C(NC1CCCC1)C1CCCN(c2nccc(Nc3ccccc3F)n2)C1 (stereo not given) | -26% | . | 40µM* | -11%[12.5 µM] | . | ?
COc1ccc(C)cc1NC(=O)Cn1c(-c2ccc(F)cc2)nc(C)c(CCO)c1=O | 19% | i | -13% | 4% | 4% | 79µM*
C/C=C(\C)CN1CCCC(C(=O)Nc2ccccc2-c2ccc(OC)cc2)C1 (stereo not given) | -12% | i | -17% | -6% | -4% | ?
O=C(CCc1ccc(CC2CCN(Cc3c[nH]c4ccccc34)CC2)cc1)N1CCCC1 | -17% | . | 32µM* | 6% | . | 35µM*
N#Cc1cccc(CN2CC3(COCC(=O)N(Cc4cccc(OC(F)(F)F)c4)C3)C2)c1 | ? | i | 28µM* | 0% | -7% | ?
O=C(NCCNC(=O)C1CCCC1)c1cccc(-c2ccsc2)c1 | -4%[87.6 µM] | . | ? | 2%[12.5 µM] | . | 79µM*
COc1ccc(-c2ccc3c(c2)C(=O)N2CC[C@H](NC(=O)CCC(=O)O)[C@H]2C(=O)N3)cc1 | 8% | ? | -9% | -2% | 3% | 2%
Cc1nn2c(c1-c1ccccc1Oc1ccccc1)N(Cc1ccc(OCC(=O)O)cc1)CCC2 | -3% | i | ? | 0% | -4% | i
O=C1COc2ccc(NCc3cccs3)nc2CN1Cc1ccc(C(F)(F)F)cc1 | ? | i | 79µM* | ? | ? | 79µM*
Cn1cnc2cc(-c3ccc(CO)cc3)cc(C(=O)NCc3cccnc3)c21 | 52%[87.6 µM] | i | ? | 5%[87.6 µM] | 0%[70.6 µM] | -23%[172 µM]
O=C(C1CC1)N1CCC2(CC1)CC(N(Cc1ccc(F)cc1)C1CC1)CCO2 (stereo not given) | -15% | i | -27% | -16% | 15% | ?
COc1ccccc1C(=O)N1CCCN(c2cc(-c3ccc(Br)cc3)[nH]n2)CC1 | 10% | i | ? | -15% | ? | 40µM*
c1ccc(CCCc2noc(-c3ccc(N4CCOCC4)nc3)n2)cc1 | 103% | i | -14% | -2% | -24% | ?
CN(Cc1ccccc1)C(=O)C[C@@H]1CCNC[C@@H]1Cc1cc(CSc2ccccc2)on1 | -1% | i | ? | -8% | 1% | ?
CC1(c2ccccc2)N(Cc2ncccn2)C(=O)OC12CCN(C(=O)c1ccc(Oc3ccccc3)cc1)CC2 (stereo not given) | ? | i | 40µM* | -15% | -5% | 40µM*
O=S(=O)(NCC1(COc2ccccc2)C[C@@H](O)[C@@H](O)C1)c1ccc(F)cc1 (stereo not given in full) | -3%[87.6 µM] | i | -20%[138 µM] | 2%[87.6 µM] | 7%[70.6 µM] | -17%[172 µM]
CC(C)c1nc(-c2ccc(OC3CCN(C(=O)C4(c5ccccc5)CC4)C3)cc2)no1 (stereo not given) | -25% | i | ? | 0% | ? | 45µM*
CN(C)C(=O)c1ccnc(-c2nnc3ccc(N4CCCCC4)nn23)c1 | -3%[87.6 µM] | i | 32µM* | 9%[87.6 µM] | -2%[70.6 µM] | 5%[172 µM]
Cc1nn(-c2cccc(Br)c2)c(C)c1[C@@H]1C=C[C@@H](NCc2cccc(C#N)c2)C1 | -3% | 40µM* | ? | ? | -20% | ?
CC1(C(=O)N2CC=C(c3ccccc3)CC2)CCCCC(=O)N1 (stereo not given) | 40% | i | -18% | 6% | -3% | -20%
COc1ccccc1-c1cc(C(=O)NC2CCCCCC2)nn2cnnc12 | 19% | . | ? | -6% | . | ?
COc1ccc(C(=O)N2CCC3(C2)C(=NC2CCCCC2)NC(=O)N3c2cc(F)cc(F)c2)cc1 (stereo not given) | ? | . | ? | -8% | . | -18%
SMILES | SNCA expr inhib | Luciferase inh | 3T3 cytotox | SNCA viab count | NPR1 antag | HEK cytotox
CC1(c2ccccc2)N(Cc2ccccc2F)C(=O)OC12CCN(C(=O)c1cccc(C#N)c1)CC2 (stereo not given) | 2% | i | 7.1µM* | -7% | 2% | -13%
CCOCCn1nc(C)cc1C(=O)N[C@H](c1ccccn1)C1CC(O)C1 (stereo not given in full) | 6% | i | 4% | -4% | 2% | i
N#Cc1cccc(CN(Cc2cccc(C#N)c2)[C@@H]2CO[C@H](CNC(=O)c3ccccc3)[C@H]2O)c1 | -28% | i | ? | -7% | 1% | 79µM*
CCN1CC(CNc2nccc(-c3c(C)nn(C)c3C)n2)CC1=O (stereo not given) | -17% | i | -19% | -8% | 0% | -13%
CNC(=O)c1cc(C2CC2)nc2onc(C3CCN([S+](=O)([O-])C(C)C)C3)c12 (stereo not given) | . | . | -14% | . | . | -12%
COc1ccc(-c2cc(-c3cccnc3)c3cncn3c2)cc1OC | 31%[87.6 µM] | i | 35µM* | 1%[87.6 µM] | 0%[70.6 µM] | ?
Cc1ccc(-c2nnc3ccc(N4CCN(Cc5ccccc5)CC4)nn23)nc1 | -8%[87.6 µM] | i | ? | 0%[87.6 µM] | -2%[70.6 µM] | ?
CCN1c2cc(C(=O)Nc3cc(C)cc(C)c3)ccc2C(=O)N2CCCCC21 (stereo not given) | -28% | i | ? | 21%[12.5 µM] | -4% | 28µM*
COc1ccc(C2CC(c3ccccc3)=NN2c2ccc(S(N)(=O)=O)cc2)cc1 (stereo not given) | 14µM* | . | . | 5% | . | .
CN(C)CCN(C)C(=O)c1cc(-c2ccccc2F)cc2c1OCCN2Cc1cccnc1 | -1% | i | ? | -17% | -3% | 79µM*
Cc1ccccc1C(=O)N1CCn2c(nn(-c3ccncc3)c2=O)C1 | 0%[87.6 µM] | i | -22%[138 µM] | -10%[87.6 µM] | -16%[70.6 µM] | -13%[172 µM]
CC1(COc2ccc3[nH]ccc3c2)COc2ccc(C(=O)NCc3ccco3)cc2N1 (stereo not given) | -26%[87.6 µM] | i | ? | -4%[87.6 µM] | -15%[70.6 µM] | 100µM*
COCCNC(=O)c1nc2nc(-c3ccccc3)c(Cl)cc2n1C | -20%[87.6 µM] | i | ? | 3%[87.6 µM] | -1%[70.6 µM] | ?
Cc1noc2c(Nc3ccc(C(N)=O)cc3)cc(-c3cccnc3)nc12 | -22%[87.6 µM] | i | 20µM* | -7%[87.6 µM] | -8%[70.6 µM] | -9%[172 µM]

Bioassay records deposited in PubChem by National Center for Advancing Translational Sciences (NCATS).
